Measurements reported in PubChem BioAssay (EPA / NIEHS).
Results filed as inconclusive are left out. Calls of active or inactive are those of the source. The calls were made as follows: active = hit-call score of the fitted dose curve at least 0.9, where 1 is the maximum; inconclusive = response in the unintended direction; inactive = score below 0.9.

Biological target: Estrogen-related receptor gamma (Homo sapiens) (UniProt P62508)
Assay: ATG_ERRg_TRANS: Attagene TRANS-FACTORIAL HepG2 Assay for human Estrogen-Related Receptor gamma (ERRg) (AID 2282977);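 also: hits increase reporter signal over DMSO so potencies reflect activators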
Details: HepG2 Attagene TRANS reporter, ERRg transactivation
In short: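 HepG2 cells transiently transfected with multiplexed GAL4-UAS reporter units and chimeric NR-Gal4 constructs were exposed to test chemicals for 24 h. Reporter mRNA was measured by RT-PCR, 6-FAM primer extension, HpaI digestion and capillary electrophoresis; gain-of-signal versus DMSO.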

Estrogen-related receptor gamma (Homo sapiens), sequence (P62508 whole entry, looked up): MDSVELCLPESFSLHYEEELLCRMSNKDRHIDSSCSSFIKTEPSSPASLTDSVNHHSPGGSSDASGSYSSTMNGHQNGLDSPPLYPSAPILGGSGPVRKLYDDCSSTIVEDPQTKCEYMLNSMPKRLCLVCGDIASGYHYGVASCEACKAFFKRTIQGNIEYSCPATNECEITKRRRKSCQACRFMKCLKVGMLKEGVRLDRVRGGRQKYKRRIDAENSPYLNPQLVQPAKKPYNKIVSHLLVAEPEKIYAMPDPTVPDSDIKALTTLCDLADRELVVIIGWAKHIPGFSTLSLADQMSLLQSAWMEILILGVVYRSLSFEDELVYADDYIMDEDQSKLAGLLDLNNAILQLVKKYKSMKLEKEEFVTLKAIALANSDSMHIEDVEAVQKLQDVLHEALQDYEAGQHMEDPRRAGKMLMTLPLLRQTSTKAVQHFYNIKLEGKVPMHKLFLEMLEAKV

outcome, inactive:
N#[N+]c1ccc2c(S(=O)(=O)[O-])cccc2c1O, CCCOCCOCCOCCO, O=Cc1ccc(CO)o1, CCc1c(C(=O)O)c(=O)cnn1-c1ccc(Cl)cc1, c1ccc(-c2ccccn2)nc1, C=CC(C)(C)C, c1cc(N(CC2CO2)CC2CO2)ccc1OCC1CO1 (stereo not given), CCCCC(CC)COC(=O)c1ccccc1O (stereo not given), NC(=O)NNC(N)=O, CCCOC(=O)CCCCC(=O)OCCC
